Assay results as given in PubChem BioAssay AID686978 (National Center for Advancing Translational Sciences (NCATS), 2013).
The campaign covered roughly 420,000 compounds. About 64,000 (15%) were called active. Roughly 27% stayed inconclusive and do not appear here. Calls come from the whole dose curve; as a rule, active = well fitted inhibition curve with a large enough effect; inconclusive = small, poorly fitted or top-dose-only effect; inactive = flat fitted curve, though single readings scatter. The list is a sample of the results. Where a call stands in place of a potency, no number is given.

Experiment: qHTS for Inhibitors of human tyrosyl-DNA phosphodiesterase 1 (TDP1): qHTS in cells in absence of CPT; note: nearly all actives have a fitted effect of over 55% in size
Conditions: DT40 Tdp1-/- hTDP1 cells, no CPT, ATP luminescence, 48 h; activity change, negative = growth inhibition: at 46.2 µM (top of the series)
Procedure, shortened: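 Growth kinetics read by CellTiter-Glo luminescence after ≥48 hr at 37 °C. Cells: DT40 Tdp1-/- stably carrying human TDP1, 400 per well, compound exposure in the absence of CPT (DMSO vehicle).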
Potency is the fitted concentration of half-maximal effect.

Structure (SMILES) | Potency
COc1cccc(NC(=O)c2ccccc2SC)c1 | inactive
COC(=O)c1cc(NC(=O)c2cccnc2)ccc1N1CCOCC1 | inactive
CC(=O)NC(=S)Nc1ccc(NC(=S)NC(=O)c2ccc([N+](=O)[O-])cc2)cc1 | inactive
CC(=O)Nc1ccc(Nc2c3ccccc3nc3ccccc23)cc1 | 0.0082 µM (active)
CC(C)(C)c1ccc(C(=O)NNC(=O)Cc2ccccc2)cc1 | inactive
CC(=O)Nc1ccc(OCCC[n+]2cccc(C(=O)[O-])c2)cc1 | inactive
COc1ccc(NC(=O)C/C(C)=N/NC(=O)c2cnccn2)cc1Cl | inactive
O=S(=O)(N1CCCCC1)N1CCNCC1 | inactive
COc1ccc(NC(=O)Cn2nnc(C(=O)NCCc3ccc(OC)c(OC)c3)c2N)cc1 | inactive
COc1ccc(CCNC(=O)c2ccc(-n3c(C)cc4c3CCCC4)cc2)cc1OC | 18.4 µM (active)
CCOC(=O)CSc1nc2ccc(C)cc2[nH]1 | inactive
O=C(O)c1ccc(NS(=O)(=O)c2cccc3nsnc23)cc1 | inactive
O=C(Nc1cccc(-c2cccc(Cl)c2)c1)C1CCN(C2CCC2)CC1 | 23.1 µM (active)
CCC(CC)NC(=O)CSc1nnc(-c2c[nH]c3ccccc23)o1 | inactive
CCN([C@H](CO)C(C)C)S(=O)(=O)c1ccccc1Br | inactive
COc1cc(/C=N/Nc2nn3cnnc3c3ccccc23)cc(OC)c1OC | 16.4 µM (active)
Cc1cc(C)n2nc(C(=O)OCC(=O)N(CCC#N)c3ccc(F)cc3)nc2n1 | inactive
CC(=O)C1C(c2ccc(Cl)cc2)c2c(n[nH]c2C)CC1(C)O (stereo not drawn) | inactive
CCOc1ccc(/C=N/Nc2nncc(-c3ccccc3)n2)cc1OC | 14.6 µM (active)
CCCCn1nnnc1C(c1ccccc1)N1CCN(c2ccccc2OC)CC1 (stereo not drawn) | 20.6 µM (active)
CC1CCCCC1NC(=O)c1cc(=O)[nH]c2ccccc12 (stereo not drawn) | inactive
CCS(=O)(=O)N1CCN(C(=O)c2cccs2)CC1 | inactive
O=C1NC[C@H](CCCCN2C[C@H](Cc3ccc(O)cc3)N(CCc3ccccc3)C(=O)C2=O)N(CCc2ccccc2)C1=O | inactive
CSc1nc(-c2ccccc2Cl)nc2c1Cc1c(CO)cnc(C)c1O2 | 18.4 µM (active)
CC(C)CN1CCC1(C)C(=O)Nc1ccc(OC(F)F)cc1 (stereo not drawn) | inactive

Structure (SMILES) | Potency
Cc1ccc(C(=O)N/C(=C\c2ccco2)C(=O)NC2CCS(=O)(=O)C2)cc1 (stereo not drawn) | inactive
COc1cc(C2CC(=O)c3cnc(NC(C)=O)nc3C2)cc(OC)c1OC (stereo not drawn) | inactive
C(=N\N1CCN(c2ccccn2)CC1)/C1=C(N2CCOCC2)C(=C/c2ccccc2)/CC1 | 16.4 µM (active)
CN(C)/N=C/c1cn(-c2ccccc2)nc1-c1cccnc1 | inactive
CCN(CC)CCn1c(N)c(S(=O)(=O)c2ccccc2)c2nc3ccccc3nc21 | 18.4 µM (active)
COc1ccnc(Oc2ccccc2)n1 | inactive
O=C(COc1ccc(Cl)cc1)Nc1ccc2c(c1)OCO2 | inactive
COc1ccccc1-c1nnc(NC(=O)c2cccc(N3C(=O)CCC3=O)c2)o1 | inactive
O=C(OCC(=O)N1CCCC1=O)c1cc(S(=O)(=O)N2CCOCC2)ccc1Cl | inactive
COC(=O)c1ccc(CN(c2ccccc2OC)S(=O)(=O)c2cccs2)o1 | 23.1 µM (active)
O=C(CCNS(=O)(=O)c1ccc(Br)cc1)NCC1CCCO1 (stereo not drawn) | inactive
Cc1ccc(N(NC(=O)C(C)(C)O)C(=O)c2ccccc2)cc1C | inactive
Cc1nnc(C(=O)NC(C)(C)c2nc(C(=O)NCc3ccc(F)cc3)c(O)c(=O)n2C)o1 | inactive
O=C(Nc1nnc(SCc2ccccc2Cl)s1)c1cccc([N+](=O)[O-])c1 | inactive
CCC(C(=O)N1CCOCC1)n1c(C(=O)OC)cc2occc21 (stereo not drawn) | inactive
O=C(Nc1ccccc1N1CCOCC1)c1ccncc1 | inactive
CCC(c1nnnn1C1CCCC1)N(Cc1cccs1)Cc1cc2cccc(C)c2[nH]c1=O (stereo not drawn) | 18.4 µM (active)
Cc1ccc(C(=O)NNC(=O)c2ccc3c(c2)OCCO3)cc1 | inactive
COc1ccc(CC(=O)N2N=C(C)CC2(O)C(F)(F)F)cc1 (stereo not drawn) | 3.26 µM (active)
CS(=O)(=O)N1CCc2nc(-c3ccccc3)sc2C1 | inactive
COc1ccc(-c2nc3sc(CCNC(=O)C(C)(C)C)c(C)n3n2)cc1 | 23.1 µM (active)
CCOC(=O)[C@]12CCC=C1N(Cc1ccccc1)C(=O)[C@H](CC(=O)N1CCCC1)C2 | inactive
COC(=O)c1ccc(S(=O)(=O)N2CCc3ccccc3C2)cc1 | inactive
CN(Cc1ccccc1)C(=O)c1cn(C)c2ccc(S(=O)(=O)N3CCCCC3)cc2c1=O | inactive
Cc1nc([N+](=O)[O-])c(NCCCO)n1Cc1ccccc1 | inactive

Structure (SMILES) | Potency
CC(C)C(=O)OCC(=O)Nc1ccc2c(c1)CCC2 | inactive
O=C(CS(=O)(=O)c1ccc(C(F)(F)F)cn1)NNC(=O)c1ccccc1 | inactive
O=C(CN(CC1CCCO1)C(=O)CNS(=O)(=O)c1ccc(F)cc1)NCc1ccco1 (stereo not drawn) | inactive
Cc1c(NC(=O)CN2C(=O)C(=O)N(Cc3ccccc3)C2=O)c(=O)n(-c2ccccc2)n1C | inactive
COc1ccc(-c2c(NC(=O)c3ccco3)oc3ccc(Cl)cc3c2=O)cc1 | inactive
O=C(CSc1nnc(-c2ccncc2)o1)Nc1cccc(Cl)c1 | inactive
O=S(=O)(Nc1cccc(Oc2ccc(Cl)cc2)n1)c1ccc(F)cc1 | inactive
CN(CC(=O)Nc1ccccc1F)CC(=O)Nc1ccccc1Br | inactive
COCc1cc(C)n(CC(=O)NCC2CCCO2)c(=O)c1C#N (stereo not drawn) | inactive
CN(C)c1nc(N)nc(Cn2nnc(-c3ccc(C(F)(F)F)cc3)n2)n1 | inactive
Cn1c(N)cc(-c2ccc(F)cc2)c(C#N)c1=O | inactive
CCOc1cc(C(=O)Nc2ncccn2)cc(OCC)c1OCC | inactive
CCCC(=O)n1nc(-c2ccccc2)nc1N | inactive
Cc1cc(C)c(C2C3=C(Nc4c2c(C)nn4-c2ccccn2)c2ccccc2C3=O)c(C)c1 (stereo not drawn) | 8.2 µM (active)
O=S(=O)(Cc1nnnn1-c1ccc(Br)cc1)c1ccc(F)cc1 | inactive
COc1cc2nc(N3CCCN(C)CC3)nc(NC3CC3)c2cc1OC | 10 µM (active)
Cc1ccn(CC(=O)NC2CCCN(Cc3ccccc3F)C2)n1 (stereo not drawn) | inactive
CC12CCC(C(=O)N(CCC#N)CCC#N)(CC1=O)C2(C)C (stereo not drawn) | inactive
Cc1ccc(S(=O)(=O)N(c2cccc(C)c2)C2CCS(=O)(=O)C2)cc1 (stereo not drawn) | inactive
COc1ccc(NC(=O)CCn2ccnc2)c(OC)c1 | inactive
CN(CC(=O)NC1CCCCC1)S(=O)(=O)c1cccc2cccnc12 | inactive
Cc1ccccc1CNC(=O)CSc1nnc(C)c2c(C)n(-c3ccccc3)nc12 | inactive
CCCn1nnnc1NCc1ccc(OC)cc1 | inactive
CCCCn1c(N)c(N(CCOC)C(=O)c2cccc(S(=O)(=O)N(C)c3ccccc3)c2)c(=O)[nH]c1=O | inactive
O=C(NCCO)c1cccc(-c2cccc3nccn23)c1 | inactive

Structure (SMILES) | Potency
CN(CC(=O)N1CCN(c2ccccc2)CC1)S(=O)(=O)c1cccs1 | inactive
CCN(CC)CCC(c1ccc2c(c1)OCO2)c1c(OC)cc(OC)c2c(-c3ccccc3)cc(=O)oc12 (stereo not drawn) | 20.6 µM (active)
O=C(NCc1ccccc1)C1CNCC(C(=O)NCc2ccccc2)C1 (stereo not drawn) | inactive
O=C(O)CSc1ccc(S(=O)(=O)N2CCCC2)cn1 | inactive
CCCN(C(=O)CSc1nnc(N)s1)c1c(N)n(Cc2ccccc2)c(=O)[nH]c1=O | inactive
CCC(=O)NC(NCC1CCCO1)C(Cl)(Cl)Cl (stereo not drawn) | inactive
CC1CCC2(CC1)NC(=O)N(CC(=O)c1ccc3c(c1)OCO3)C2=O (stereo not drawn) | inactive
CC(C)C[C@@H](COCc1ccc(Cl)cc1)N1CCN(C(=O)c2ccc(Cl)cc2Cl)CCC1=O | 16.4 µM (active)
O=C(CSc1nc(-c2cccc(F)c2)[nH]c1-c1ccccc1)Nc1ccc2c(c1)OCO2 | 10.3 µM (active)
COc1ccc(N2CC(C(=O)NCCN3C(=O)S/C(=C\c4cccnc4)C3=O)CC2=O)c(OC)c1 (stereo not drawn) | inactive
O=C(O)CN(Cc1ccco1)S(=O)(=O)c1ccccc1 | inactive
CCCCN=C1N/C(=C\c2ccco2)C(=O)N1c1ccccc1 | 29.1 µM (active)
CN(Cc1ccccc1)S(=O)(=O)c1ccc(F)c(C(=O)Nc2cccc(Cl)c2Cl)c1 | inactive
Cn1c(N)c(C(=O)COC(=O)c2ccc3ccccc3c2)c(=O)n(C)c1=O | inactive
CC1=C(C(=O)OC2CCCCC2)C(c2cccnc2)n2ncnc2N1 (stereo not drawn) | 20.6 µM (active)
O=C1CCCc2c1[nH]c1ccc(Br)cc21 | inactive
C[C@@H]1CC[C@]2(O[C@@H](CCO)C[C@H](O)[C@H]2O)O1 | inactive
CSc1ccc(NC(=O)Cn2nnnc2-c2ccccc2F)cc1 | inactive
O=C(Cn1ncn2nc(-c3cccs3)cc2c1=O)NCc1cccc(Br)c1 | inactive
COc1ccc(C2NC(=O)N(C)C3=C2C(=O)N(c2ccc(C(=O)O)cc2)C3)cc1 (stereo not drawn) | inactive
Cc1nc2cc(NC(=O)[C@@H]3C[C@@H](Sc4ccccn4)CN3Cc3ccccc3C)ccc2s1 | inactive
Nc1cc(N)nc(SCc2cccc(F)c2)n1 | inactive
COc1cc(SC)ccc1C(=O)Nc1nc(C)cs1 | 11.6 µM (active)
